ATXN viability: viability counter-screen for ATXN expression inhibitors; AID 651635; actives 0.49% (n = 400,000); Potency, µM (titrated, usually from 56.7 µM), actives largely listed as cytotoxic; S2 cells (HEK-293 line with an ATXN2-luciferase reporter) viability, CellTiter-Fluor protease fluorescence, 24 h; also: potency is read from the fitted curve at half-maximal effect; nearly all actives have a fitted effect of over 40% in size
HepG2 tox: kills HepG2 cells in TGF-b inhibitor counter-screen; HepG2 CAGA-GFP viability, ATP luminescence, 18 h; Potency, µM (highest dose often 46.1 µM), for inactives: at the top dose activity change, negative = cytotoxicity, hits mostly cytotoxic; actives 0.76% (n = 410,000); AID 588856; also: potency is read from the fitted curve at half-maximal effect
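HepG2 CAGA-GFP cells (1000/well, DMEM with 1% FBS) received compound, then TGF-beta at 500 pg/mL final, and were incubated 18 hours at 37 degrees C. Viability was read by CellTiter-Glo luminescence. Media-only wells were set as complete cell-killing and DMSO as no toxicity.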
TGFb inhibitor: TGF-b pathway inhibition; HepG2 CAGA-GFP TGF-b/SMAD3 reporter, GFP fluorescence, 18 h; TGF-beta stimulated, 500 pg/mL final; Potency, µM (doses to about 46.1 µM), for the others: top-dose activity, negative = inhibition, actives largely listed as inhibitors; actives 1.2% (n = 410,000); AID 588855; also: potency is read from the fitted curve at half-maximal effect; % is scaled to controls: 0 for no effect and ±100 for the full control effect; nearly all actives have a fitted effect of over 65% in size
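Smad-responsive CAGA-GFP expression was quantified in HEPG2 cells exposed to compounds and 500 pg/mL final TGF-beta for 18 h at 37 degrees C; unstimulated wells defined full inhibition.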
ATXN2 expr inh: ATXN2 expression inhibition; HEK-293 ATXN2-luciferase reporter, luminescence, 24 h; Potency, µM (highest dose often 57 µM), for inactives: top-dose activity change, negative = inhibition, most hits filed as inhibitors; actives 0.72% (n = 360,000); AID 1745845; also: potency is read from the fitted curve at half-maximal effect; % is scaled to controls: 0 for no effect and ±100 for the full control effect; nearly all actives have a fitted effect of over 55% in size
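ATXN2-luciferase reporter cells (luciferase flanked by upstream and downstream ATXN2 gene portions) were treated 24 h at 37 °C with compounds at up to 57 uM. SteadyGlo luminescence gave expression; GF-AFC fluorescence gave viability.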
DRD3 agonist: activates the human D3 dopamine receptor; P35462; D3R DiscoveRx beta-arrestin cells, luminescence, 90 min; max activation, %; actives 0.58% (n = 410,000); in the data active = max activation above about 30%; also: 0% is about no effect
Target sequence (P35462 whole entry, looked up): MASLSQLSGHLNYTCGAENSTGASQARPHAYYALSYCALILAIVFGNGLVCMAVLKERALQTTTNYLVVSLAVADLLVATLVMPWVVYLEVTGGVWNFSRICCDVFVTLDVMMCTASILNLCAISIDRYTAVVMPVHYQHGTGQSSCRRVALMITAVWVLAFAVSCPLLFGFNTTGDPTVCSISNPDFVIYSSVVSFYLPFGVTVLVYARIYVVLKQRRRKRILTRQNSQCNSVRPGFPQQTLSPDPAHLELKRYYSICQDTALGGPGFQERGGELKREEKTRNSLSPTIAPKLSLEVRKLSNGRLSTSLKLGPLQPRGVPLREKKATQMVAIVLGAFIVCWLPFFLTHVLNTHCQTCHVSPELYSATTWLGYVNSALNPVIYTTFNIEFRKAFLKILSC
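Cells at 1500/well, incubated overnight, then treated with pinned compounds (dopamine as control) for 90 min at 37 degrees C. DiscoveRx reagent added for 30 - 60 minutes at room temperature; luminescence read.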
D3 antag: antagonists of human D3 dopamine receptor; P35462; D3R cells, DiscoveRx beta-arrestin luminescence, antagonist mode; stronger effect = lower value; max response, negative = inhibition, %; actives 2.5% (n = 360,000); in the data active = max response below about -50%; inconclusive = no clear call, values can overlap the other calls; also: % is scaled to controls: 0 for no effect and ±100 for the full control effect
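Cells expressing the human receptor were seeded at 1500 cells/well, incubated overnight at 37 degrees C in 5% CO2, then exposed to library compounds with dopamine controls for 90 minutes at 37 degrees C before luminescent detection.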
The depositor's hits bear a star; i = inactive; ? = inconclusive; / = not tested or not shown; [ ] = remark or other dose. Most compounds without a hit are left out; they make up all but 4.8% or so of the library. Unless noted, calls follow the shape of the dose curve; as a rule, active = well fitted curve in the direction sought with a large enough effect; inconclusive = small, poorly fitted or top-dose-only effect, or another doubt; inactive = no such curve, though single readings can be large; an effect the other way counts as inactive or inconclusive.

SMILES	ATXN viability	HepG2 tox	TGFb inhibitor	ATXN2 expr inh	DRD3 agonist	D3 antag
CC(=O)c1cccc(NC(=O)C2CCN(S(=O)(=O)c3ccc4c(c3)oc(=O)n4C)CC2)c1	i	-33%	-10%	-5%	-5	/
OC(CN1CC=C(c2ccccc2)CC1)c1ccccc1 (configuration not stated)	i	-3%	-1%	2%	21	-21
C[C@@H]1O[C@@H](O[C@@H]2C=C3CCC4C(CC[C@]5(C)[C@@H](c6ccc(=O)oc6)CC[C@]45O)[C@@]3(C)CC2)[C@H](O)[C@H](O)[C@H]1O (some centres not stated)	?	-68%	-98%	-82%	16	130
C[C@@H]1O[C@@H](O[C@@H]2C=C3CC[C@@H]4C(CC[C@]5(C)[C@@H](c6ccc(=O)oc6)CC[C@]45O)[C@@]3(C)CC2)[C@H](O)[C@H](O)[C@H]1O (some centres not stated)	?	-53%	0.28µM*	-75%	36*	113
c1ccc2c(c1)-c1cccc3cccc-2c13	i	-6%	-2%	-4%	-1	9
CC[C@H]1CN2CCC1C[C@@H]2[C@@H](O)c1ccnc2ccc(OC)cc12 (some centres not stated)	i	-9%	-19%	-7%	-78	-63*
O=c1[nH]c2ccccc2n1CCCN1CCC(n2c(=O)[nH]c3cc(Cl)ccc32)CC1	?	-39%	?	?	-90	-103*
O=C(O)COc1ccc(Cl)cc1Cl	i	0%	4%	-11%	-10	-7
Cc1cnc(SCc2ccccn2)nc1C1CCCN(C(=O)c2ccc(-c3ccccc3F)cc2)C1 (configuration not stated)	i	/	/	/	/	/
CN(C)C1(CNC(=O)Nc2ccc(Cl)c(Cl)c2)CCCCC1	?	16µM*	?	?	-27	-55*
N#CC(C#N)=NNc1ccc([N+](=O)[O-])cc1	14µM*	-52%	?	0%	-10	?
Fc1ccc2c(c1)nnn2C1CCN(Cc2nnnn2C2CCCCC2)CC1	i	6%	-6%	1%	-4	-58*
COc1ccc(-n2nnnc2C(c2ccccc2OC(F)(F)F)N2CCC3(CC2)C(=O)NCN3c2ccccc2)cc1 (configuration not stated)	/	-32%	11µM*	?	19	71
CCCCOP(=O)(c1ccc(N(C)C)cc1)C(Nc1ccccc1)c1ccccc1 (configuration not stated)	?	-95%	16µM*	?	4	15
COc1cc([C@@H]2c3cc4c(cc3[C@H](O)[C@H]3COC(=O)[C@@H]23)OCO4)cc(OC)c1OC	/	15%	-9%	?	/	/
Cc1ccc2c(c1)C(c1ccccc1)NCC(=O)N2 (configuration not stated)	i	4%	0%	-8%	2	0
O=S(=O)(CC1CS1)c1ccc(Oc2ccccc2)cc1 (configuration not stated)	/	/	/	-7%	/	/
C[C@@H]1CN([C@@H](C)CO)C(=O)c2c(c3ccccc3n2C)-c2ccccc2CO[C@H]1CN(C)S(=O)(=O)c1ccc(C(F)(F)F)cc1	i	-41%	?	4%	3	3
COc1cccc(C(=O)C2CCCN(Cc3ccc(F)cc3)C2)c1 (configuration not stated)	i	-15%	3%	-7%	-24	-56*
COc1ccccc1CNC(=O)CCS(=O)(=O)c1ccc2c(c1)oc(=O)n2C	i	-35%	-7%	1%	-12	/
CC(C)Oc1ccc(CNC(=O)Oc2ccccc2)cc1	?	-21%	-21%	?	-3	-7
CCOC(C(=O)OCCN(C)C)(c1ccccc1)c1ccccc1	i	/	/	-21%	/	/
O=[N+]([O-])c1ccc(N2CCNCC2)cc1NCc1ccco1	i	0%	-6%	-6%	16	-26
C[C@]12Cc3cn[nH]c3C[C@@H]1CC[C@@H]1[C@H]2CC[C@@]2(C)[C@H]1CC[C@]2(C)O	/	/	/	-11%	/	/
CN(C)c1ccc(/C=C/c2cc[n+](C)c3ccccc23)cc1	6µM*	-70%	7.1µM*	?	5	4
SMILES	ATXN viability	HepG2 tox	TGFb inhibitor	ATXN2 expr inh	DRD3 agonist	D3 antag
OC(CN1CCC(c2c[nH]c3ccccc23)CC1)C(F)(F)F (configuration not stated)	i	-19%	4%	/	-6	-63*
CCCCc1nc2ccccc2c(=O)n1-c1cccc(OC)c1	?	-17%	-23%	-13%	-12	/
COc1ccc(C(c2nnnn2Cc2ccccc2)N2CCC3(CC2)C(=O)NCN3c2ccccc2)cc1 (configuration not stated)	?	-1%	11µM*	-6%	-11	4
Cc1ccc(-c2nnc(Nc3ccc(OC(F)(F)Cl)cc3)c3ccccc23)cc1S(=O)(=O)NC(C)(C)CO	i	-28%	?	0%	2	/
CCOC(=O)c1cccc(C2=C(CNC(=O)c3ccc([N+](=O)[O-])cc3)[C@H]3CC[C@@H](C2)N3Cc2ccccc2)c1	?	-46%	?	?	-17	-98*
O=C(NCCOCCn1c(=O)oc2ccccc21)Nc1ccc(F)cc1F	i	-25%	?	-26%	-9	/
Cn1c(=O)n(C)c2cc(CNCCc3ccccc3F)ccc21	i	-3%	-2%	-9%	-18	/
Cc1ccsc1C(=O)C1CCCN(Cc2cnc(N3CCCC3)s2)C1 (configuration not stated)	i	-26%	-29%	-37%	-17	-79*
CC(NCc1ccc(Cl)c(Cl)c1)C(O)c1ccccc1 (configuration not stated)	i	-40%	?	0%	-37	-65*
CN1CCN(c2ccc([N+](=O)[O-])c(NCC3CCCO3)c2)CC1 (configuration not stated)	i	-8%	0%	-5%	44*	0
